Compound activity as filed in PubChem.
Rows were chosen to be rich in hits. Some 8% of all compounds tested hit in one or more screens of this group.
KB-V1 cytotox: qHTS assay for MDR1-selective chemotherapeutics: Primary screen using the drug-selected MDR subline cells KB-V1 | KB-V1 MDR cells viability, CellTiter-Glo, 72 h | Potency, µM (titrated, usually from 46.1 µM), usual class: cytotoxic | 400,000 tested, 3.4% active; also: % is scaled to controls: 0 for no effect and ±100 for the full control effect; nearly all actives have a fitted effect of over 60% in size
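In this primary screen, KB-V1 cells overexpressing P-gp are incubated with library compounds (lowest to highest concentration) for 72 h at 37 degrees C before a luminescent ATP viability read.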
MCF10A rerep: A quantitative high throughput screen for small molecules that induce DNA re-replication in MCF 10a normal breast cells. Potency, µM (doses to about 46.1 µM), for the others: top-dose activity, positive = re-replication, usual class: activators. 350,000 tested, 2.9% active. MCF 10A DNA re-replication, Hoechst nuclear intensity, 48 h; also: % of control where 0% means no effect; nearly all actives have a fitted effect of over 50% in size
HT1080NT lethal: qHTS for induction of synthetic lethality in tumor cells producing 2HG: qHTS for the HT-1080-NT fibrosarcoma cell line. HT-1080-NT fibrosarcoma viability, CellTiter-Glo ATP luminescence, 48 h. Potency, µM (top dose mostly 46.1 µM), for inactives: top-dose activity, negative = less viability, usual class: cytotoxic. 360,000 tested, 1.6% active;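 also: NT is the 2HG producing partner of a matched IDH1 knockdown line; 0% = DMSO-treated cells and -100% = media-only wells without cells; nearly all actives have a fitted effect of over 55% in size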
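Luminescent CellTiter-Glo readout after 48 hours of compound exposure at 37 degrees C defined viability of HT-1080-NT cells. Activity was normalized to DMSO wells and cell-free media wells; concentration-response curves were fitted and assigned curve classes.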
KB-3-1 tox: qHTS assay for MDR1-selective chemotherapeutics: Primary screen using the parental adenocarcinoma cell KB-3-1. KB-3-1 viability, CellTiter-Glo ATP luminescence, 72 h. Potency, µM (titrated, usually from 46.1 µM), hits mostly cytotoxic. 400,000 tested, 1.4% active; also: % is scaled to controls: 0 for no effect and ±100 for the full control effect; nearly all actives have a fitted effect of over 60% in size
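Multi-concentration cytotoxicity screen in KB-3-1 cells grown in DMEM lacking phenol red with 10% FBS. After 72 h at 37 °C with compound, ATP-dependent luminescence was recorded.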
HT1080 IDH1KD tx: qHTS for induction of synthetic lethality in tumor cells producing 2HG: qHTS for the HT-1080-IDH1KD cell line. HT-1080 IDH1 knockdown viability, ATP luminescence, 48 h. Potency, µM (doses to about 46.1 µM), for inactives: top-dose activity, negative = toxicity, hits mostly cytotoxic. 360,000 tested, 2% active. AID 686971, 2013;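 also: 0% = DMSO wells and -100% = cell-free medium wells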
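Luminescent ATP read-out (CellTiter-Glo, 10 min at room temperature) after 48 h compound exposure at 37 °C gave viability of IDH1-knockdown HT-1080 cells. Activity was normalised to DMSO and cell-free wells, then fitted as concentration-response curves.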
SW480 rerep: A quantitative high throughput screen for small molecules that induce DNA re-replication in SW480 colon adenocarcinoma cells; Potency, µM (series often up to 46.1 µM), for the others: top-dose re-replication activation, actives largely listed as activators; 340,000 tested, 1.8% active; SW480 DNA re-replication, Hoechst DNA content imaging, 48 h; also: % of control where 0% means no effect; nearly all actives have a fitted effect of over 55% in size
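DNA re-replication was detected as more nuclei of elevated Hoechst intensity after 48 hr exposure to compound (23 nL pinned per well of 250 cells).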
* marks the source's active call; other numbers are inactive results; i = inactive; u = inconclusive; x = no result given; [ ] = dose if it differs, or a comment. Calls follow the shape of the dose curve; as a rule, active = well fitted curve in the direction sought with a large enough effect; inconclusive = small, poorly fitted or top-dose-only effect, or another doubt; inactive = no such curve, though single readings can be large; an effect the other way counts as inactive or inconclusive. Potency is read from the fitted curve at half-maximal effect.

SMILES | KB-V1 cytotox | MCF10A rerep | HT1080NT lethal | KB-3-1 tox | HT1080 IDH1KD tx | SW480 rerep
COc1cccc(C(=O)Nc2c(F)c(F)c(F)c(F)c2F)c1 | u | -1% | -1% | i | 4% | 0%
CCN(CC)CCN(Cc1cc2ccc(C)cc2[nH]c1=O)C(=O)Nc1ccc(Cl)cc1 | i | -7% | 3% | u | 18% | 0%
O=c1cc(-c2ccccc2Cl)oc2ccc([N+](=O)[O-])c(O)c12 | i | 0.37µM* | 2% | i | -4% | 19%
Cc1ccc(S(=O)(=O)N2CCN(C(=O)c3c(-c4ccccc4)noc3C)CC2)cc1 | u | 11% | -4% | i | -1% | -2%
CCn1c(=O)c(C(=O)NNC(=O)c2ccccc2Cl)c(O)c2ccccc21 | u | 0% | u | i | -22% | -6%
O=C(Nc1ccccc1Oc1ccccc1)c1cc([N+](=O)[O-])ccc1Cl | u | u | -9% | u | -7% | u
COc1ccc(NS(=O)(=O)c2ccc(NC(=O)c3ccc(N(C)S(C)(=O)=O)cc3)cc2)c(OC)c1 | i | 15% | u | 4.6µM* | u | -84%
COc1ccc(NC(=O)COC(=O)Cc2ccccc2[N+](=O)[O-])cc1OC | i | -3% | -2% | i | -2% | -14%
S=C(NCc1ccccc1)Nc1ccncc1 | i | 7% | -9% | u | -15% | 0%
Cc1cc[n+](CCC2CCCCC2)c2ccccc12 | i | x | x | 2.1µM* | x | x
CCOC(=O)C1CCCN(C(=O)c2ccc(Cn3c(=S)[nH]c4cc(C(=O)OC)ccc4c3=O)cc2)C1 (configuration not stated) | u | 16µM* | 0% | i | -25% | u
O=C(Nc1cc(Sc2nc3ccccc3s2)cc([N+](=O)[O-])c1)c1ccccc1F | u | u | -16% | u | -24% | u
Cc1ccc2c(CC(=O)Nc3ccc(S(=O)(=O)N4CCCCC4C)cc3)coc2c1 (configuration not stated) | i | x | x | i | x | x
Cc1cc(O)ccc1N/C=C/c1onc(C)c1[N+](=O)[O-] | i | 3% | 16µM* | i | u | 9%
O=C(c1cc(-c2ccccc2)nc2ccccc12)N1CCc2ccccc2C1 | 18µM* | 14% | 3% | u | 12% | -8%
O=C(CCc1ccccc1)NC(NC(=S)Nc1cccc(Cl)c1)C(Cl)(Cl)Cl (configuration not stated) | u | 5.8µM* | 10% | i | 17% | -11%
Cc1cc(NN)nc2ccc(Cl)cc12 | 13µM* | 18% | -6% | u | -5% | u
CCc1c(C(=O)NNC(=O)Nc2ccc3c(c2)OCO3)csc1C | x | 4% | -9% | x | -15% | -1%
CCN(CC)CCCNC(=O)c1cc2c(-c3cccc(OC)c3)nn(C)c2s1 | i | u | u | i | u | u
O=C(c1cc(-c2cccnc2)nc2ccccc12)N1CCN(S(=O)(=O)c2ccc(Cl)s2)CC1 | 9.2µM* | 12% | -14% | i | 0% | 2%
CCOC(=O)c1[nH]c(C)c(C(=O)Nc2ccc(F)cc2)c1C | i | 1% | -16% | i | -9% | 4%
CC1=C(C(=O)N2CCCCCC2)CC(CC(=O)NCc2cccc3ccccc23)C(=O)N1CCC1=CCCCC1 (configuration not stated) | 18µM* | x | u | u | u | x
Cc1cc(S(=O)(=O)N2CCCCC2CCNC(=O)C(=O)NCC2CCCO2)ccc1F (configuration not stated) | 2.6µM* | 1% | 1% | i | 8% | -2%
CC(=O)c1cccc(NC(=S)NC(=O)c2cccc(C)c2)c1 | 18µM* | -1% | 2% | u | 0% | -8%
COc1cc2c(cc1OC)C(c1ccc(SC)cc1)CC(=O)N2 (configuration not stated) | i | 4.6µM* | 0% | i | -5% | -36%
SMILES | KB-V1 cytotox | MCF10A rerep | HT1080NT lethal | KB-3-1 tox | HT1080 IDH1KD tx | SW480 rerep
COc1ccc(-n2nnnc2-c2cnc(N3CCCC3)nc2C(F)(F)F)cc1 | 5.2µM* | u | -3% | 18µM* | -21% | -1%
OC(COc1ccc2cc(Br)ccc2c1)CN1CCCC1 (configuration not stated) | u | u | -29%[9.24 µM] | u | 13µM* | u
CCC(C)(C)C1CCC(NC(=O)N2CCN(c3ccccc3O)CC2)CC1 (configuration not stated) | i | 16% | -21% | i | -18% | -3%
Cc1cc(C)n(-c2ccc(C(=O)NC3CCCCC3)cc2)n1 | u | 1% | 22% | i | 3% | 0%
C=CCn1c(=NC(=O)C2COc3ccccc3O2)sc2cccc(OC)c21 (configuration not stated) | u | 7% | -3% | u | 1% | -13%
Nc1ccc(N2CCCCC2)cc1N1CCCCC1 | i | 21µM* | u | i | -18%[9.24 µM] | u
COc1ccc([N+](=O)[O-])cc1/C=N/NC(=O)c1nonc1N | i | 16µM* | u | i | -28% | 18µM*
Cc1cc(N2C(=O)C=CC2=O)c([N+](=O)[O-])cc1C | i | 18µM* | u | i | u | 16µM*
CCN1C(=NCC2CC2)N[C@@H](c2cccc(C(F)(F)F)c2)C(C(=O)OC)=C1C | i | -14% | -10% | u | -8% | 0%
COc1cc(C)nc(Oc2ccc(OCCOc3ccccc3)nn2)n1 | i | 21% | 8% | i | 13% | -23%
Cn1cnc2nc(Cl)nc(Cl)c21 | 3.7µM* | 7.3µM* | u | 3.3µM* | u | 1.3µM*
COc1cccc2sc(N(CCCN(C)C)C(=O)c3ccc(S(=O)(=O)N4CCc5ccccc5C4)cc3)nc12 | i | u | u | i | u | u
COc1ccc(/C=C\c2nccc3c2[nH]c2ccccc23)cc1 | i | x | x | i | x | x
c1ccc(Oc2ccccn2)cc1 | i | -7% | 26% | i | 27% | -3%
